Test results reported in the supplement of paper PMC3334620.
In all, about 33,000 sequences were measured (“E-score (-0.5 to 0.5)”: median about -0.012, highest 2% from about 0.27 on). The entries come from a sample that favours the highest values as a whole.

What follows are sequences tested against T1, Vhr1 (UniProt P40522) (assay: PBM E-score (8-mer binding enrichment) (E-score (-0.5 to 0.5)); higher = stronger / more preferred TF binding). Details: protein concentration: 200 nM; construct: GST-full length.
T1 sequence: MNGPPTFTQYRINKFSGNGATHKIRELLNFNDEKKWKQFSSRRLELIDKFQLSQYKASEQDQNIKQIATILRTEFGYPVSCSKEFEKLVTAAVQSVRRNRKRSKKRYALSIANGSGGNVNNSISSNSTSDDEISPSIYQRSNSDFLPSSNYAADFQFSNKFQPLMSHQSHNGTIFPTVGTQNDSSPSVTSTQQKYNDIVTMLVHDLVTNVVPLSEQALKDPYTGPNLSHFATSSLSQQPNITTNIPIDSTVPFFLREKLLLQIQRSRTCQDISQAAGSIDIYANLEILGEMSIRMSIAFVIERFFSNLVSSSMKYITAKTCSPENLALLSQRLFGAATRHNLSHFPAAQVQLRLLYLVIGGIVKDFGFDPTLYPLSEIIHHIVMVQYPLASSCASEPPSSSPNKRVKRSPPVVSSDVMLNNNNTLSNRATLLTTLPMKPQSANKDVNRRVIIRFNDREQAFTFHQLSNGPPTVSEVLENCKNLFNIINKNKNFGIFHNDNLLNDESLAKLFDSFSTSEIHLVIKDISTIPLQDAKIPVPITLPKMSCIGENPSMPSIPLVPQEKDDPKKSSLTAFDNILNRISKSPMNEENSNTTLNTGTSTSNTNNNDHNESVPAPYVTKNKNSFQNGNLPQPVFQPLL
Outline: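 Detection of bound protein used fluorescent anti-GST, with scans normalised by masliner. The proteins were GST-tagged yeast transcription factors applied at about 100-200 nM to universal all-10-mer Agilent arrays made double-stranded by primer extension. Each ungapped eight-base word, pooled with its reverse complement, was scored with an E-score from the Universal PBM Analysis Suite.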

Sequence	PBM E-score
TACGAAGA	-0.0938
GACTCAAA	0.266
ACGAGTCC	0.0781
ACACGACC	0.109
CTTGCGGC	-0.0654
AGTAATCG	0.141
GACTAAGA	0.0912
GCAGTCAC	0.353
CGAACCAG	0.0659
AAAGATTT	-0.134
GGAATCCC	0.034
GCATAACA	-0.116
CTAAAGAG	-0.0856
CGGTAGAC	-0.00049
TACGAGCA	-0.0868
CTAATCAC	0.27
ACCCTAAT	-0.0655
ATTTTGGG	-0.177
ACCCACCT	0.0548
CGCGGGGA	0.292
CCTCACCC	0.0394
GCCGGCCA	-0.136
AAGTCACG	0.336
GAGAGTCA	0.43
CCACTCAG	0.0902

Sequence	PBM E-score
ACTCAACG	0.171
AGGGTGGC	0.173
CGTCATTA	-0.122
GAGTGTTA	0.00822
CTCCCCGC	0.325
CTCACCAA	0.265
CCTCACCG	0.113
GCTCTCAA	-0.0323
CTGATCGA	0.0718
GTGTGTGA	0.298
CTATAGGC	-0.243
CCACTCGG	-0.147
GAGAAAGA	-0.167
CATAACGA	0.0162
CGTGACTA	0.419
AGGAGTAA	0.0927
CTCTTGGA	0.0822
CGGCCTCA	0.024
GGTCAGGA	0.0179
GATTGACA	0.0916
GGAAGAAC	0.0668
GGTCATGA	0.239
ACTCAACA	0.289
CTGCAGAA	0.0335
ACTGATCC	0.0497

Sequence	PBM E-score
ATTCACCC	0.135
CACACAGC	0.307
CAACTCCG	-0.0132
CTCAGACC	-0.00267
CTGATTGA	0.177
CGAATCAC	0.331
CGACTACC	0.22
ATTCATAG	0.0981
CATACTGA	0.123
CCGGCCGG	0.282
AAGAGTTG	-0.154
ACTTGGCG	0.0405
GAAACTTA	-0.0802
CAAACGAG	0.0174
CGAGTCCG	0.286
AGTGATTG	0.343
TTAGTCAA	0.168
ATTCGGCG	-0.00502
AGGACTGC	-0.19
CGGTCACC	0.0171
AAGTCAAC	-0.00442
AAGTCACA	0.246
CGCCTATA	-0.135
CAACAACG	0.087
CGTGCTAA	-0.201

Sequence	PBM E-score
ACTCTCAC	0.115
CAACGCTA	-0.125
AGTGATTC	0.285
CCATTCGA	-0.172
ACTCAGGG	0.27
AGTATATA	0.33
GCGAGTAA	0.2
CTGGAGAC	0.0265
CTCTCAAC	0.00283
CCTCATAC	-0.119
AAGAAGCT	-0.191
ATCCCCAC	0.122
GAGTTGGC	0.161
CCAATGAA	-0.18
GACTCGTA	0.327
TATCACCA	0.0885
GATCAGGC	-0.00147
ACGACAAA	0.092
CCATTCAA	0.0103
CCACGAAC	0.101
AACTCACG	0.109
AAACCATC	0.273
AATGATTA	0.304
GAACGATA	-0.0543
AGTCACAC	0.415

Sequence	PBM E-score
CAGAGAGG	-0.086
AGATCCCG	0.297
GATTGGGC	-0.102
CACCAAGG	0.0118
CAGAAGAG	-0.189
AGAACGAC	0.00162
AACTCCGA	0.115
CACTCATC	0.137
AGCATCTC	0.0587
CCGACTTC	-0.223
CATGCTCC	-0.08
GATTATAC	0.213
CGGACTAA	0.102
ACTGACCA	-0.0638
AGTCAGCA	0.346
ACCATGAC	0.307
GTAGCTCA	0.0143
AGTCGACT	0.33
GCACTGCC	-0.039
ACCTCCTG	-0.139
CCTCATCC	-0.182
AGTCATGA	0.466
AGAAATCT	-0.217
CACGCGTA	-0.0315
CTGATACA	0.0817

Sequence	PBM E-score
CCGATTTC	-0.129
AACCGCGA	0.278
AGCGACTC	0.314
ATAATATG	0.206
ATAGCGCC	0.0931
ATTGTGAA	-0.0037
AGATCTTA	-0.0915
GACTCCAC	0.346
CCGTGGCG	0.189
ACTCACAT	0.286
CGACCCAA	0.14
ACGTTCGC	-0.141
GCTGATTA	0.197
ACACTAAA	0.238
TGAAATAA	-0.158
ACGCAGTC	0.169
TCGACTCA	0.349
ACCATAGG	0.0531
TCACCCCA	0.305
AATGCTGA	0.027
AGTCGGAC	-0.0678
AAACACTA	0.0776
ACCTCGAC	-0.00505
GGGCCAAC	-0.157
AGTGGGAC	0.0716

Sequence	PBM E-score
CTGCACAC	0.045
AGTAGTAA	0.0586
TCTTAACA	-0.0919
GGATAACC	-0.112
ACACTCAC	0.281
ATGCAGTC	0.184
AAGACTAA	0.116
CATGAGCA	0.125
ATGTCTCG	0.135
CTGCATCC	-0.157
GACCCGCA	0.109
ATGATACC	0.124
GCACAGAA	-0.0823
ACTGGCCT	-0.135
ATATATAA	0.247
CCGACTAC	0.269
ACTCTTAC	0.163
CCAGGCAA	-0.034
AATCACAC	0.316
AGTATATC	0.0944
AGACTCCG	0.225
ATCACAGC	0.182
